40 sequences from the supplement of paper PMC10338343 can be followed below.

± gives the standard deviation.

For the first experiment, the system named is MILI (PIWIL2) piRISC loaded with L1MC piRNA (26 nt). As to the kind of experiment: pre-steady-state target cleavage rate (min^-1); guide: L1MC piRNA 5'p-UAACUAAAUACUAUGCAAGCUGUAGG; MIWI and MILI are mouse PIWI proteins and EfPiwi is from a freshwater sponge; tags in brackets are library labels; higher = faster piRNA-guided slicing of the target. Particulars: auxiliary factor: 500 nM mouse GTSF1. A digest of the protocol: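 Cleave-'n-Seq reactions paired 0.1 nM transcribed, DNA-blocked target RNA library with 1 nM active affinity-purified piRISC holding one synthetic guide, plus or minus 500 nM GTSF1 partner protein, in HEPES–potassium acetate buffer at 33 °C for 0–8 or 0–960 min. After sequencing of uncleaved targets and normalisation to depth and weakly complementary targets, the pre-steady-state cleavage rate was taken from a burst-and-steady-state fit. Three trials were pooled, and k3 was capped at 0.0001 min^-1.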
For the sequence UCCUGGAUGAGCUAGCAUACUAUUUAGUUA, the “pre-steady-state target cleavage rate” value is 0.0848 ± 0.017.
Still for that read-out and setting: in the case of UCCUGGAUCAGCUUUCAUAGUAUUUAGUUA it was 0.204 ± 0.018; in that of UCCUGCUACAGCUUCGAUAGUAUUUAGUUA, 0.253 ± 0.02.
For the sequence UCCUGGAACAGAUUGCAUAGUAUUUAGUUA, the “pre-steady-state target cleavage rate” value worked out at 0.284 ± 0.012.
On the same count and under the same terms, in the case of UCCUGCUCCAGCUUGCAUAGUAUUUAGUUA it was 0.256 ± 0.017; in that of UCCUGGUUGUGCUUGCAUAGUAUUUAGUAA, 0.0938 ± 0.02.
Still for that read-out and setting: then UCCUCCUACAGUUUGCAUAGUAUUUAGUUA, with 0.299 ± 0.013.
Still for that read-out and setting: then UCCUGCUACAGCAUGCAUAGUAAUUAGUUA, with 0.225 ± 0.022; and UCCUCCUACAGGUUGCAUAGUAAUUAGUUA, with 0.205 ± 0.018; and UCCUGGAACGAGCUUGCAUAGUAUUUAGUUA, with 0.239 ± 0.024.
Consider UCCUGCUACAGCUUGCAUAGUAUUAAGUUA, for which the “pre-steady-state target cleavage rate” value was found to be 0.245 ± 0.028.
The same measure, in the same setting: in the case of UCCUGGAUGAGCUUGCAUAGUAUUAAGUUA it was 0.194 ± 0.029; in that of UCCUGGAACUGCUUGCAUAGUUUUUAGUUA, 0.0358 ± 0.0071; in that of UCCUGGAACAGCUUGAAUAGUAUUUAGUUA, 0.243 ± 0.023.
Same read-out and setting: then UCCUCCUACAGGAUGCAUAGUAUUUAGUUA, with 0.273 ± 0.013; and UCCUGGAUGAGCUUGUAUAGUAUUUAGUUA, with 0.181 ± 0.015.
As to UCCUGGUAAGCUUGCAUAGUAUUUAGUUA, the “pre-steady-state target cleavage rate” value amounted to 0.273 ± 0.017.
Same read-out and setting: then UCCUCCUACAGCUUGCAUGUAUUUAGUUA, with 0.0804 ± 0.012; and UCCUGGUAGAGCUUGCAUAGUAAUUAGUUA, with 0.177 ± 0.021; and UCCUGCUACAGCUUCAUAGUAUUUAGUUA, with 0.231 ± 0.019.
For UCCUCCUACAGCUUGCUUAGUAUAUAGUUA, the “pre-steady-state target cleavage rate” value was 0.271 ± 0.024.
The same measure, in the same setting: in the case of UCCUGCUUCAGGUUGCAUAGUAUUUAGUUA it was 0.235 ± 0.015; in that of UCCUCUACAGCUUGCAUAGUAUUUAGUUA, 0.31 ± 0.013.
Still for that read-out and setting: then UCCUGGAACACCUUGCAAAGUAUUUAGUUA, with 0.0999 ± 0.015.
Still for that read-out and setting: in the case of UCCUCCUCACAGCUUGCAUAGUAUUUAGUUA it was 0.369 ± 0.021; in that of UCCUGGUUCAGCUUGCAAAGUAUUUAGUUA, 0.137 ± 0.018.
Take UCCUCCAACAGCUAGCAUAGUAUUUAGUUA: the “pre-steady-state target cleavage rate” value amounted to 0.25 ± 0.017.
Same read-out and setting: in the case of UCCUGGUACAGCUAGCAUAGUAUUAAGUUA it was 0.198 ± 0.032; in that of UCCUGCUACUCCUUGCAUAGUAUUUAGUUA, 0.262 ± 0.015; in that of UCCUGGAACAGUUUGCAUAGUAUUUAGUUA, 0.285 ± 0.014.
On the same count and under the same terms, in the case of UCCUGGAUGUCGUAGCAUAGUAUUUAGUUA it was 0.0554 ± 0.011; in that of UCCUCCUAAAGCUUGCAUAGUAUUUAGUUA, 0.157 ± 0.019.
Turning to UCCUGGAUGAGCUUGCAUAGUAUUUAGUUUA, the “pre-steady-state target cleavage rate” value amounted to 0.184 ± 0.02.
Still for that read-out and setting: then UCCUGCUACAGUCUUGCAUAGUAUUUAGUUA, with 0.222 ± 0.021; and UCCUGGAACAGCUUGCUUAGUAAUUAGUUA, with 0.213 ± 0.019.
Regarding UCCUGGAUCUGCUUGCAUACUAUUUAGUUA, the “pre-steady-state target cleavage rate” value amounted to 0.055 ± 0.0088.
Same read-out and setting: in the case of UCCUGCUACAGCUUUCAUAGUAUUUAGUUA it was 0.188 ± 0.021; in that of UCCUGGAUGAGGAUGCAUAGUAUUUAGUUA, 0.103 ± 0.017; in that of UCCUGGUACAGUUGCAUAGUAUUUAGUUA, 0.227 ± 0.023.
Consider UCCUGGAACAGCUACCAUAGUAUUUAGUUA, for which the “pre-steady-state target cleavage rate” value stood at 0.174 ± 0.016.

Staying with this experiment, now noted: auxiliary factor: none (no GTSF1).
As for UCCUGGAUGAGCUAGCAUACUAUUUAGUUA, the “pre-steady-state target cleavage rate” value worked out at 0.00398 ± 0.0027.
As for UCCUGGAUCAGCUUUCAUAGUAUUUAGUUA, the “pre-steady-state target cleavage rate” value came to 0.0048 ± 0.0029.
The same measure, in the same setting: then UCCUGCUACAGCUUCGAUAGUAUUUAGUUA, with 0.00716 ± 0.002; and UCCUGGAACAGAUUGCAUAGUAUUUAGUUA, with 0.0113 ± 0.0023; and UCCUGCUCCAGCUUGCAUAGUAUUUAGUUA, with 0.00969 ± 0.0026.
Still for that read-out and setting: in the case of UCCUGGUUGUGCUUGCAUAGUAUUUAGUAA it was 0.00427 ± 0.0031.
Still for that read-out and setting: then UCCUCCUACAGUUUGCAUAGUAUUUAGUUA, with 0.00895 ± 0.0021; and UCCUGCUACAGCAUGCAUAGUAAUUAGUUA, with 0.00692 ± 0.0027.
Consider UCCUCCUACAGGUUGCAUAGUAAUUAGUUA, for which the “pre-steady-state target cleavage rate” value was found to be 0.00589 ± 0.0017.
For the sequence UCCUGGAACGAGCUUGCAUAGUAUUUAGUUA, the “pre-steady-state target cleavage rate” value came out at 0.00792 ± 0.0025.
On the same count and under the same terms, then UCCUGCUACAGCUUGCAUAGUAUUAAGUUA, with 0.0047 ± 0.0024; and UCCUGGAUGAGCUUGCAUAGUAUUAAGUUA, with 0.00479 ± 0.0019; and UCCUGGAACUGCUUGCAUAGUUUUUAGUUA, with 0.00455 ± 0.0018.
Take UCCUGGAACAGCUUGAAUAGUAUUUAGUUA: the “pre-steady-state target cleavage rate” value is 0.00657 ± 0.0025.
The same measure, in the same setting: then UCCUCCUACAGGAUGCAUAGUAUUUAGUUA, with 0.00736 ± 0.0024; and UCCUGGAUGAGCUUGUAUAGUAUUUAGUUA, with 0.0088 ± 0.0033; and UCCUGGUAAGCUUGCAUAGUAUUUAGUUA, with 0.0137 ± 0.0032.
Turning to UCCUCCUACAGCUUGCAUGUAUUUAGUUA, the “pre-steady-state target cleavage rate” value is 0.00283 ± 0.0027.
In the case of UCCUGGUAGAGCUUGCAUAGUAAUUAGUUA, the “pre-steady-state target cleavage rate” value was found to be 0.00729 ± 0.0024.
Still for that read-out and setting: then UCCUGCUACAGCUUCAUAGUAUUUAGUUA, with 0.00508 ± 0.0025; and UCCUCCUACAGCUUGCUUAGUAUAUAGUUA, with 0.00356 ± 0.0021; and UCCUGCUUCAGGUUGCAUAGUAUUUAGUUA, with 0.0111 ± 0.003.
Still for that read-out and setting: then UCCUCUACAGCUUGCAUAGUAUUUAGUUA, with 0.00953 ± 0.0028; and UCCUGGAACACCUUGCAAAGUAUUUAGUUA, with 0.0069 ± 0.0021.
Still for that read-out and setting: then UCCUCCUCACAGCUUGCAUAGUAUUUAGUUA, with 0.0102 ± 0.0027; and UCCUGGUUCAGCUUGCAAAGUAUUUAGUUA, with 0.0176 ± 0.0038.
In the case of UCCUCCAACAGCUAGCAUAGUAUUUAGUUA, the “pre-steady-state target cleavage rate” value is 0.00537 ± 0.0023.
Same read-out and setting: in the case of UCCUGGUACAGCUAGCAUAGUAUUAAGUUA it was 0.00537 ± 0.0026.
On the same count and under the same terms, in the case of UCCUGCUACUCCUUGCAUAGUAUUUAGUUA it was 0.0091 ± 0.0024; in that of UCCUGGAACAGUUUGCAUAGUAUUUAGUUA, 0.00997 ± 0.0019; in that of UCCUGGAUGUCGUAGCAUAGUAUUUAGUUA, 0.00344 ± 0.0024.
On the same count and under the same terms, in the case of UCCUCCUAAAGCUUGCAUAGUAUUUAGUUA it was 0.00372 ± 0.0021; in that of UCCUGGAUGAGCUUGCAUAGUAUUUAGUUUA, 0.0105 ± 0.0031; in that of UCCUGCUACAGUCUUGCAUAGUAUUUAGUUA, 0.00875 ± 0.0023.
UCCUGGAACAGCUUGCUUAGUAAUUAGUUA: the “pre-steady-state target cleavage rate” value is 0.00562 ± 0.0024.
On the same count and under the same terms, in the case of UCCUGGAUCUGCUUGCAUACUAUUUAGUUA it was 0.0043 ± 0.0023; in that of UCCUGCUACAGCUUUCAUAGUAUUUAGUUA, 0.00503 ± 0.0022.
Same read-out and setting: in the case of UCCUGGAUGAGGAUGCAUAGUAUUUAGUUA it was 0.00665 ± 0.0021; in that of UCCUGGUACAGUUGCAUAGUAUUUAGUUA, 0.0115 ± 0.003.
The same measure, in the same setting: then UCCUGGAACAGCUACCAUAGUAUUUAGUUA, with 0.00403 ± 0.0022.
